Test results reported in PubChem BioAssay.
The source made the active and inactive calls.

What was measured:
[1] = small molecules captured by biotinylated probe aFSTL3 – biochemical, small-molecule microarray, fluorescence 635/667, stem cell growth factor project, primary screen (AID 1064); settings: higher = more signal;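 further: measures binding of the biotinylated anti-FSTL3 antibody to printed compounds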
[2] = binders from COS7 lysate, DM2A8 probe, primary screen, torsin A project, cell lysate, small-molecule microarray, fluorescence 635/667 (AID 1065); settings: higher = more signal, COS7 lysate expressing mutant human TOR1A
[3] = small molecules captured by biotinylated probe aFGF2 – biochemical, small-molecule microarray, fluorescence 635/667, stem cell growth factor project, primary screen (AID 1067); settings: higher = more signal;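 further: measures binding of biotinylated aFGF2 protein to printed compounds on slides; z-score merges feature fluorescence and signal-to-noise across triplicate slides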
[4] = small molecules captured by biotinylated probe aFGF10 – biochemical, small-molecule microarray, fluorescence 635/667, stem cell growth factor project, primary screen (AID 1071); settings: higher = more signal;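 further: score merges 667 nm spot intensity and signal to noise from triplicate slides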
[5] = target: Neurogenic locus notch homolog protein 2 (Homo sapiens) (UniProt Q04721); experiment: small molecules binding Notch2 protein – biochemical, small-molecule microarray, 635 nm fluorescence, stem cell growth factors, primary screen (AID 1073); settings: higher = more signal
[6] = target: Pro-neuregulin-1, membrane-bound isoform (Homo sapiens) (UniProt Q02297); experiment: small molecules binding neuregulin-1 protein – biochemical, small-molecule microarray, fluorescence 635/667, psychiatric disease protein project, primary screen (AID 1075); settings: NRG1 binding, 635 nm fluorescence, higher = more signal;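 further: score combines 667 nm spot fluorescence with signal to noise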
[7] = tested on: Neuregulin-1 EGF-like domain; experiment: small molecules binding NRG1 EGF domain – biochemical, small-molecule microarray, 635 nm fluorescence, primary screen (AID 1081); settings: higher = more signal;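 further: binding of the protein to compounds printed on small-molecule microarray slides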
[8] = FRG1 expression reporter modulators in myotubes – cell-based, C2C12 myotubes, firefly/Renilla luciferase, luminescence, FRG1 inhibition for FSHD, primary screen (AID 1084); settings: FRG1 promoter luciferase, higher = more signal, called active from +8 up or from −8 down
[9] = small molecules captured by biotinylated probe aFST – biochemical, small-molecule microarray, fluorescence 635/667, stem cell growth factor project, primary screen (AID 1086); settings: higher = more signal;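 further: score merges 667 nm fluorescence with signal-to-noise of each printed compound spot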
[10] = binders of probe aHhip on microarray, primary screen, stem cell growth factor project, biochemical, small-molecule microarray, fluorescence 635/667 (AID 1087); settings: higher = more signal;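 further: score merges spot fluorescence at 667nm with spot signal to noise ratio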

Sequence of Neurogenic locus notch homolog protein 2 (Homo sapiens) (Q04721 whole entry, looked up, canonical isoform): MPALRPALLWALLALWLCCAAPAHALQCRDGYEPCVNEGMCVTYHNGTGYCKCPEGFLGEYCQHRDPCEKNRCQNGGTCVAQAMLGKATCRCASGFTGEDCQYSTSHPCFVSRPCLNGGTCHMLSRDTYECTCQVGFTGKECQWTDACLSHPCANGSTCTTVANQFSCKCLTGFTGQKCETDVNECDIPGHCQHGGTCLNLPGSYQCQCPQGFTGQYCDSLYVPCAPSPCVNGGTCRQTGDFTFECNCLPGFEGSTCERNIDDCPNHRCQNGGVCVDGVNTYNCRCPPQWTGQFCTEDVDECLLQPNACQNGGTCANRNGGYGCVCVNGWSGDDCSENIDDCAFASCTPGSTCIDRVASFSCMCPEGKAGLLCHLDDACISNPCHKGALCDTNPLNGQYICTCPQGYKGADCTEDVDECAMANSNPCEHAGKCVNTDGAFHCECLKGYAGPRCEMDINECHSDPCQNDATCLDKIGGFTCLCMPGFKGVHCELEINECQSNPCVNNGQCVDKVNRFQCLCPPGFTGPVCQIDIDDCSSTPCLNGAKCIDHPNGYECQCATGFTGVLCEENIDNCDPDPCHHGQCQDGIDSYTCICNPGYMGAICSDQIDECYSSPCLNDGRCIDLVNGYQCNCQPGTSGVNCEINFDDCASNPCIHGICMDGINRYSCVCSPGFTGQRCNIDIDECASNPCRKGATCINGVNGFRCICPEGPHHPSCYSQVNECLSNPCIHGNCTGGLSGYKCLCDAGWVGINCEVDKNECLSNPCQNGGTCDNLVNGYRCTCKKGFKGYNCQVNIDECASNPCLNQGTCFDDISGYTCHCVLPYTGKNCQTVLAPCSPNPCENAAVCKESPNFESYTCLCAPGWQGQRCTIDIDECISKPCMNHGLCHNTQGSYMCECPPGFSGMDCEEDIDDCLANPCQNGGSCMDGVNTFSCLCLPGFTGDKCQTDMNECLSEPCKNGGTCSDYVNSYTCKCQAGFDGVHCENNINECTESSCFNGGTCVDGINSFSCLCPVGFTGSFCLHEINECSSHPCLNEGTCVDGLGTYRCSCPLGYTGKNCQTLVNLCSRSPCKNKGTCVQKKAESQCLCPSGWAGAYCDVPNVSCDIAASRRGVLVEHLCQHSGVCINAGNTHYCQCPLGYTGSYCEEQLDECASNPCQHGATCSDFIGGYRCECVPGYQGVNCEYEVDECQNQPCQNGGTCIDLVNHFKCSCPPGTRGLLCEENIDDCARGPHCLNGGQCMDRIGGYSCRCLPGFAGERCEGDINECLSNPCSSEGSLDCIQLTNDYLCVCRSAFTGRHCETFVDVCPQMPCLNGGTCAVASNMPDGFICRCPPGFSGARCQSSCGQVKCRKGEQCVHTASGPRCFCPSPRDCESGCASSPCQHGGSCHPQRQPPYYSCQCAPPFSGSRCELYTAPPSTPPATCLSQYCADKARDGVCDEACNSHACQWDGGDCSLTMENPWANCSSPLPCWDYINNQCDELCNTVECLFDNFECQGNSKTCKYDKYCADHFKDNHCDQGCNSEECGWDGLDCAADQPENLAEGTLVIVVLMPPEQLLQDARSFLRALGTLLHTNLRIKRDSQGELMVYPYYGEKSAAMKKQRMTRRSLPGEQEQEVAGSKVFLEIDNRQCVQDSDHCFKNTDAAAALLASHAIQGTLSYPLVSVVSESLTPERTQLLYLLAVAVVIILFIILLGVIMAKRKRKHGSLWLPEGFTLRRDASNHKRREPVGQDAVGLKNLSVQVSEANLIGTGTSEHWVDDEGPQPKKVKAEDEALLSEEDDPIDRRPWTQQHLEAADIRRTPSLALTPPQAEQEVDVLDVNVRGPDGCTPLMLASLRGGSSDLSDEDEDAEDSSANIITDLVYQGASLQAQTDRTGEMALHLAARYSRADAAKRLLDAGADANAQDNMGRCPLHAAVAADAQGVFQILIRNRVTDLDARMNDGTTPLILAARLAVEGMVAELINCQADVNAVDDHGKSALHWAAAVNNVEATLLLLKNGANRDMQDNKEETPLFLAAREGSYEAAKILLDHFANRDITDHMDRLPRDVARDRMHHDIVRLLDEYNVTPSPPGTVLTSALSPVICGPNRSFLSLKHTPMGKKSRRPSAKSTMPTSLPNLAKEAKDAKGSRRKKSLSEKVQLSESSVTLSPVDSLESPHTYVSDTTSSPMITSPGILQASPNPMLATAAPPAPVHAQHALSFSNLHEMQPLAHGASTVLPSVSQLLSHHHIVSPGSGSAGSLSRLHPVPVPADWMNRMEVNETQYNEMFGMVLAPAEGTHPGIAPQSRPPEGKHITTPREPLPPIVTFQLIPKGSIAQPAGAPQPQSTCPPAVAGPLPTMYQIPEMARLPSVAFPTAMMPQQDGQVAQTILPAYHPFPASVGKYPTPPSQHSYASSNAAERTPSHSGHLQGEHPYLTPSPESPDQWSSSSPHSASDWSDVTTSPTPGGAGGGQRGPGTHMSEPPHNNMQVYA
Sequence of Pro-neuregulin-1, membrane-bound isoform (Homo sapiens) (Q02297 whole entry, looked up, the tested form may be a part, canonical isoform): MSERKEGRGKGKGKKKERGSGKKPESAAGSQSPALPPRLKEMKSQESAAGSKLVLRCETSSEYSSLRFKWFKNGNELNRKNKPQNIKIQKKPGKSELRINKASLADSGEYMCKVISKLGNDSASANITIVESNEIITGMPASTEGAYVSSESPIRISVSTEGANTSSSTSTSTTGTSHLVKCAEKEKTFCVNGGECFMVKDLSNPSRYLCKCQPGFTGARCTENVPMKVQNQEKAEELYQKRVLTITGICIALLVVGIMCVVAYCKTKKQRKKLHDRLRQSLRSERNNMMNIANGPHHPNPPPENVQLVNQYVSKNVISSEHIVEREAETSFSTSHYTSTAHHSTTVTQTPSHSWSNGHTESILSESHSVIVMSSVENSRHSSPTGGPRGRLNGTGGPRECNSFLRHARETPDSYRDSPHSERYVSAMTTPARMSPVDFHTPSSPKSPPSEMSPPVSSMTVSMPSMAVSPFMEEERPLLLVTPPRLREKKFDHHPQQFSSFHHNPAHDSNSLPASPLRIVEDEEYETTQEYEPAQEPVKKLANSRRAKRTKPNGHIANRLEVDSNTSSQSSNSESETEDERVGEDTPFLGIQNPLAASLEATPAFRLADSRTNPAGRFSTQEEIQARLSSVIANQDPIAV

Structure (SMILES) | composite z-score [1] | composite z-score [2] | composite z-score [3] | composite z-score [4] | composite z-score [5] | composite z-score [6] | composite z-score [7] | z-score [8] | composite z-score [9] | composite z-score [10]
COCC(=C=CC[C@H](O)c1cccc(OCCO)c1)C[C@H](O)c1ccccn1 | -0.203 | -0.3 | -0.135 | 0.18 | -0.542 | 1.24 | 1.44 | 0.0158 (inactive) | 0.395 | -0.0618
CC(=O)n1cc(C(O)C2C=CC3C(=O)N(Cc4ccccc4)C(=O)C3N2n2cnnc2)c2ccccc21 (stereo not given) | -0.317 | 0.47 | -0.0218 | -0.0821 | 0.145 | -0.0307 | 0.351 | 0.186 (inactive) | 0.426 | -0.268
NC(N)=NCc1cn(CCc2c[nH]c3ccccc23)nn1 | -0.711 | 0.348 | -0.121 | 0.536 | 0.348 | 0.499 | 0.992 | 0.512 (inactive) | 0.225 | 0.132
CCC[C@@H]1C[C@@]1(CCC)[C@@H](NP(=O)(c1ccccc1)c1ccccc1)c1ccc(Cl)cc1 | 0.337 | -0.23 | 0.0368 | -0.387 | -0.615 | -0.23 | -0.414 | 1.8 (inactive) | -0.223 | 0.982
COc1ccccc1CN1C(=O)c2ccccc2[C@@H](C(=O)NC(C)C)[C@@H]1c1ccc(CO)cc1 | -0.0001 | -0.487 | 0.0451 | 0.761 | 1.53 | 1.13 | 1.31 | -1.41 (inactive) | 0.676 | 0.281
C=C(C(=O)CC[C@H](OC(=O)c1cccnc1)c1ccc(CO)o1)C(C)C | -0.201 | 0.674 | -0.0415 | 0.467 | 0.355 | 0.904 | 1.25 | 0.0619 (inactive) | 0.28 | -0.121
CC(C)N1C(=O)[C@@]2(c3ccc([N+](=O)[O-])cc3)CC(=O)N(C3CCCCC3)[C@@H]2c2ccc(CO)cc21 | -0.437 | 0.0633 | -0.151 | -0.0689 | -0.465 | -0.299 | 0.209 | 1.25 (inactive) | -0.293 | -0.118
CC(C)C(=C=CC[C@@H](O)c1ccccc1OCCO)C[C@@H](O)COCc1ccccc1 | -0.248 | 0.399 | -0.072 | 0.729 | 0.429 | 1.13 | 0.865 | -3.84 (inactive) | 0.592 | -0.199
COc1ccc([Si](C)(C)[C@H]2[C@H](CCn3cc([C@H](O)c4ccccc4)nn3)O[C@@]3(C(=O)N(Cc4cccc(N5C(=O)c6cccc7cccc5c67)c4)c4ccccc43)[C@@H]2C)cc1 | 0.582 | -0.17 | -0.158 | -1.11 | -1.65 | 0.84 | 0.251 | -0.704 (inactive) | -0.295 | -0.0994
COc1ccc([Si](C)(C)[C@H]2[C@H](CCn3cc([C@H](O)c4ccccc4)nn3)O[C@@]3(C(=O)N(Cc4ccc(N5CCC5=O)cc4)c4ccccc43)[C@@H]2C)cc1 | -0.179 | 1.16 | -0.116 | 0.368 | 0.176 | 0.635 | 0.636 | -2.36 (inactive) | 0.247 | -0.0237
CCCNC(=O)[C@@]1(c2ccc([N+](=O)[O-])cc2)CC(=O)N(C2CCCCC2)[C@@H]1c1ccc(CO)cc1I | 0.368 | 0.983 | 0.091 | 0.599 | 0.96 | 0.456 | 1.21 | -0.546 (inactive) | 0.29 | -0.0994
CCOC(=O)C[C@H]1[C@H](OC(=O)c2ccccc2-c2ccccc2)[C@@H](NC(=O)c2ccc3ccccc3n2)c2cc(OCCCO)ccc2N1C(=O)c1ccc2ccccc2n1 | -0.348 | 0.749 | -0.074 | 0.304 | 0.607 | 0.189 | 0.0721 | 0.075 (inactive) | 0.189 | -0.0994
C=C(C(=O)CC[C@H](OC(=O)c1cccnc1)c1cccc(OCCO)c1)C(C)C | 0.483 | 0.401 | -0.157 | -0.195 | -1.26 | -0.593 | 0.484 | 0.243 (inactive) | -0.809 | 0.238
Cc1ccc(F)cc1S(=O)(=O)N[C@@H]1CCN(Cc2ccc(OC(C)C)cc2)C1 | -0.0929 | 0.571 | -0.115 | -0.209 | -0.863 | -0.136 | 0.288 | -1.22 (inactive) | -0.192 | -0.257
C=CC1c2cc(O)c(OC)cc2CCN1Cc1sc2ccccc2c1Cl (stereo not given) | 1.12 | 0.396 | -0.0316 | 0.436 | 1.2 | 1.9 | 1.23 | -0.732 (inactive) | 0.853 | -0.0237
COc1cc(CO)cc(I)c1O[C@H]1C=C(C(=O)NCCO)C[C@@H](N(CC2CCCCC2)C(=O)c2ccc(C(F)(F)F)cc2)[C@@H]1O | -0.356 | 0.0668 | -0.101 | 0.268 | 0.546 | 0.115 | 1.02 | -1.85 (inactive) | 0.0701 | 0.12
CO[C@H]1O[C@H](CO)[C@@H](OC(=O)Nc2ccc(Oc3ccccc3)cc2)[C@H](OC(=O)Nc2ccccc2-c2ccccc2)[C@@H]1OC(=O)Nc1ccccc1-c1ccccc1 | 0.531 | 1.21 | 0.0325 | 1.02 | 1.57 | 1.59 | 1.18 | 1.17 (inactive) | 1.03 | -0.121
